Compound activity deposited in PubChem BioAssay by several laboratories.
S1P2 agonist = S1P2 receptor agonists, primary screen, cell-based; Sphingosine 1-phosphate receptor 2 (Homo sapiens), O95136; activation, % at 4.5 µM; actives 0.46% (n = 97,000); S1P2-expressing cell line, agonist reporter read-out; AID 729, 2007; in the data active = activation above about 16%;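 note: 0% = vehicle low control and 100% = maximal reference agonist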
Mac1 fbg inh = inhibitors of CD11b/CD18 adhesion to fibrinogen, primary screen, K562 cells, luminescence; inhibition, % at 10 µM; Integrin beta-2 (Homo sapiens) + Integrin alpha-M (Homo sapiens), P05107+P11215; ATPlite luminescence; Mn2+ added to activate the integrin; actives 0.54% (n = 93,000);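 active = primary inhibition of 50% or more at 10 µM, then 40% or more on retest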
Target sequence (P05107 whole entry, looked up, other chains not shown): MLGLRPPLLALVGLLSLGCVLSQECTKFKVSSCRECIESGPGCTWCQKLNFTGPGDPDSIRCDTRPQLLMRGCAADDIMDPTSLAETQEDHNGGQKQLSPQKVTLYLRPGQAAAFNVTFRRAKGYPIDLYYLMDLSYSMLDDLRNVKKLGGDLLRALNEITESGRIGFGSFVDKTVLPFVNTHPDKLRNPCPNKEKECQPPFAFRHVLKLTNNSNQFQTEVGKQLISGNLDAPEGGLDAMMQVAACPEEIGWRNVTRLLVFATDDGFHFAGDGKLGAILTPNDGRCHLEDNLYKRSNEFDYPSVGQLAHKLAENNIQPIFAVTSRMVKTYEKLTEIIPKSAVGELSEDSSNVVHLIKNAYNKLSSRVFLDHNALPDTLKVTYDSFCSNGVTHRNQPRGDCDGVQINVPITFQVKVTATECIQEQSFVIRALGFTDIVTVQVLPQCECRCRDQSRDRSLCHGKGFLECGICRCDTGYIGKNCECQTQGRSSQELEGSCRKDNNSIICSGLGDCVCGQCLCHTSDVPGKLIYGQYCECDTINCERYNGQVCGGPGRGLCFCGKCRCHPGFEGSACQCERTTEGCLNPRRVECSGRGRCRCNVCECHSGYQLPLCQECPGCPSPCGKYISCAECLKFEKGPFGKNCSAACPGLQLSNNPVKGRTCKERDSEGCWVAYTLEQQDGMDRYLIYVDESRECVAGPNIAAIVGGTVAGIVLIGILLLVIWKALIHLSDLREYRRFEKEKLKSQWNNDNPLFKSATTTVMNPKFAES
S1P2 blocker = human S1P2 receptor antagonists, primary screen, cell-based | Sphingosine 1-phosphate receptor 2 (Homo sapiens), O95136 | cell-based S1P2 antagonist assay, inhibition at 5 uM | inhibition, % at 5 µM | actives 0.21% (n = 97,000) | AID 736, 2007; in the data active = inhibition above about 45%;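 note: CRE beta-lactamase reporter cells expressing human S1P2 stimulated with S1P; 0% = agonist at EC80 alone and 100% = agonist plus reference antagonist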
GALR2 antag = GALR2 antagonists in receptor-expressing cells, primary screen | inhibition, % at 4 µM | Galanin receptor type 2 (Homo sapiens), O43603 | antagonist mode | actives 0.39% (n = 140,000);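 note: cells stimulated with galanin 1-16 at roughly its EC80; 0% = agonist challenge control and 100% = basal control without agonist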
GALR2 agonist = GALR2 receptor agonists, primary screen, cell-based; actives 0.48% (n = 140,000); AID 803, 2007; Galanin receptor type 2 (Homo sapiens), O43603; GALR2-expressing cells, agonist activation read-out; activation, % (no concentration beside the values); in the data active = activation above about 5%, passing the limit was not always enough;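 note: 0% = vehicle buffer wells and 100% = reference agonist at full effect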
CD11b adhes enh = enhancers of CD11b/CD18 adhesion to fibrinogen, primary screen, K562 cells, luminescence; actives 0.07% (n = 93,000); ATPlite luminescence; activation, % at 10 µM; AID 1499, 2009; Integrin beta-2 (Homo sapiens) + Integrin alpha-M (Homo sapiens), P05107+P11215;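 active = 10 µM primary screen giving 50% or more activity, confirmed by 40% or more on retest at that dose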
GALR2 blk conf = GALR2 antagonists, retest of hits, confirmation, cell-based. inhibition, % at 4 µM. shares compounds with GALR2 antag. GALR2-expressing cells, antagonist mode, inhibition. actives 60% (n = 480);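 note: cells stimulated with galanin at about its EC80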
BLA inh counter = inhibitors of NFAT-driven beta-lactamase reporter, confirmation, counter-screen for GALR2 antagonist project, CHO NFAT-bla cells, FRET readout | AID 867, 2007 | inhibition, % at 4.2 µM | thapsigargin-stimulated | actives 36% (n = 480) | shares compounds with GALR2 antag;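 active = inhibition above the mean inhibition across tested compounds plus 3 SD, cut at about 27% in these data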;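 note: 0% = 500 nM thapsigargin stimulated wells and 100% = unstimulated BSA only wells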
Active calls of the source: *; . = no result shown. Hits are enriched below; roughly 1.4% of the tested compounds scored in any of these assays. Cut-off read from the data, not from the text of the source, unless noted: active = inhibition above about 27%; inactive = the rest.

SMILES	S1P2 agonist	Mac1 fbg inh	S1P2 blocker	GALR2 antag	GALR2 agonist	CD11b adhes enh	GALR2 blk conf	BLA inh counter
Cc1onc(-c2ccccc2)c1C(=O)Nc1nc2c(s1)CCCC2	-2	-4	-9	27*	-1	-2	8	4
O=C(Nc1ccc(S(=O)(=O)N2CCOCC2)cc1)c1ccc(CN2CCc3ccccc3C2)cc1	-7	.	85*	28*	-2	.	46*	18
Cc1ccc(Cc2cnc(NC(=O)c3ccco3)s2)cc1	-2	4	-1	-4	-2	-5	.	.
COc1ccc(/C=C(\C#N)c2nc3ccc(C)cc3[nH]2)cc1Oc1ccc(C(F)(F)F)cc1[N+](=O)[O-]	-5	-6	-2	-11	-1	1	.	.
Cc1ccc(-n2c(SCC(=O)NCc3ccco3)nc3nc4c(cc3c2=O)COC(C)(C)C4)cc1	.	61	.	7	0	2	.	.
CCOc1ccc(-c2nnc3sc(COc4ccccc4)nn23)cc1	-8	-22	13	-19	-2	-4	.	.
O=C(/C=C/c1ccccc1)Nc1ncn[nH]1	-3	18	28	30*	-4	1	37*	24
CC(C)On1c(SC(C)C)nc2ccccc2c1=O	-3	.	-9	-6	-1	.	.	.
COc1ccc(OCCNc2cc(Cl)ccc2[N+](=O)[O-])cc1	1	-55	-1	71*	-4	2	11	5
Cc1ccc(-c2cc(C(F)F)n3ncc(C(=O)Nc4c(C)nn(Cc5ccccc5Cl)c4C)c3n2)cc1	-8	.	11	9	-3	.	.	.
CCN(CC)c1ccc(/C=C(/C#N)c2nc3ccc(C)cc3[nH]2)c(OC(C)C)c1	7	.	20	34*	-4	.	30*	37*
CC(=O)Nc1cn(C(C)=O)c(C)n1	.	-4	.	29*	-3	-3	14	6
Cc1cccc(NC2=Nc3ccccc3N3C2=Nc2c(c(C)nn2-c2ccccc2)C3c2ccc(O)c(O)c2)c1 (stereo not drawn)	-8	.	80*	45*	3	.	44*	68*
Cc1cc(N2C(=O)C=CC2=O)c([N+](=O)[O-])cc1C	.	.	.	45*	-2	.	46*	71*
Nc1nn(-c2ccccc2)c(N)c1N=Nc1ccccc1	.	.	.	28*	-1	.	16	9
CCN(CC)CCCN(Cc1cc2cc(OC)ccc2[nH]c1=O)C(=O)Nc1ccc(F)cc1	-1	4	-19	-17	-2	-1	.	.
CC1(C)CC(=O)C2=C(C1)N(c1cccc(O)c1)C1=C(C2)C(=O)CC(C)(C)C1	0	0	26	43*	2	3	25	25
O=S(=O)(c1ccccc1S(=O)(=O)N1CCCCC1)N1CCCCC1	-1	1	6	0	0	-6	.	.
COC(=O)c1ccc(CSc2nnc(CNC(=O)COc3ccc(Cl)cc3)o2)o1	-10	9	13	1	-3	-1	.	.
COC(=O)c1sccc1NC(=O)C12CC3CC(CC(C3)C1)C2	-1	.	-23	-7	-1	.	.	.
CCCOC(=O)c1ccc(Nc2cc(C)nc3ncnn23)cc1	-7	3	-5	-9	0	-6	.	.
Cc1cccc(NC(=O)/C=C/c2ccc([N+](=O)[O-])s2)c1	.	-8	.	32*	0	29	46*	47*
COc1ccc(NC(=O)c2ccc(C#N)cc2)cc1NS(=O)(=O)c1ccc(F)cc1	.	.	.	5	-2	.	.	.
C=CCn1c(C)cc(C(=O)Cn2ncc(Cl)c(Cl)c2=O)c1C	.	.	.	57*	-2	.	46*	21
COc1ccc(-c2cnc3c(c2)CCC3(C#N)C#N)cc1	.	.	.	31*	1	.	17	19
COc1ccccc1NC(=O)C1CCCN1C(=O)NCc1ccccc1 (stereo not drawn)	-5	-8	15	4	0	-4	.	.
